# aSyn UTR act: Activators via SNCA 5'UTR binding, MLPCN; activity score, % (tested at 7.5 µM), hits read low; 300,000 tested, 7.1% active; AID 1814, 2009; alpha-synuclein 5'UTR reporter, activators screen; in the data active = activity score below about -60%
# Numbers stand for hits; n = inactive. Only a sample is shown.
SMILES,aSyn UTR act
CC(C)Cc1nnc(NC(=O)c2cc3c(s2)CCC3)s1,-206.7
CN(C)CCN(C(=O)c1cccs1)c1nc2cc3c(cc2s1)OCCO3,-106
COc1cccc(C(=O)O/N=C(\N)c2ccncc2)c1OC,-84
Cc1cc(NC(=O)COc2cccc(C)c2C)no1,-66.1
COc1ccc(C)c2sc(=NC(=O)c3cccc(N4C(=O)CCC4=O)c3)n(C)c12,-93
CCCn1cnc2cc(NCc3cccc(OC)c3)ccc21,-141
CCOC(=O)c1ccc2nc(C)c(CCC(C)=O)c(Cl)c2c1,-108.4
CCN(CC)C(=O)Cn1cc(C(=O)C(=O)Nc2ccc3c(c2)OCCO3)c2ccccc21,-91
CSc1nncc(/C(C)=N\Nc2ccccc2C)n1,-81.3
CN(Cc1nc(-c2ccccc2)no1)C1CCOCC1,-98.1
CCN(CC)c1ccc(-c2nn3c(-c4n[nH]c5c4CCC5)nnc3s2)cc1,n
CCOC(=O)c1cn2nc(Oc3ccccc3)ccc2n1,-149
CC(=O)Nc1cccc(-c2nnc(-c3ccccc3)o2)c1,-150.3
Nc1ccc2nc(SCc3ccccc3F)sc2c1,-203.0
O=C(/C=C/c1ccc([N+](=O)[O-])cc1)/C=C/c1ccco1,-215
O=C(Nc1ccc(Cl)cc1)Nc1ccccn1,-167
COc1ccc2nc3ccccc3nc2c1,-123
COC(=O)c1ccc(CC(=O)c2nc3ccccc3s2)cc1,-63.1
CCN(CC)CCn1c(=N)n(CCOc2ccccc2)c2ccccc21,-93.1
CC(C)Oc1ccc(CSc2ncn[nH]2)cc1,-84
CC/C(=N\NC(=O)c1ccc(N(C)C)cc1)c1ccccc1,-72.1
O=C(COc1ccc2ccc(=O)oc2c1)c1ccccc1,-102
CN(C)/N=C/c1ccc(N2CCOCC2)cc1,-96.4
CN(C)c1ccc(-n2cc3c(=O)n(C)c(=O)n(C)c3c2)cc1,-198
O=C(Cc1ccccc1)NNc1ccc2ccccc2c1,-101
SMILES,aSyn UTR act
Cc1cccc2c1-c1sc(C(=O)Nc3cccc([N+](=O)[O-])c3C)cc1CO2,-73
CCOc1ccc(NC(=O)CCC(=O)NNC(=O)COc2ccc(C)cc2Br)cc1,-77
Cc1ccc(S(=O)(=O)Nc2cc(-c3nn(C)c(=O)c4ccccc34)ccc2N2CCOCC2)cc1,n
CC(=O)N1CCN(S(=O)(=O)c2cccc(C(=O)Nc3ccc(C)cn3)c2)CC1,-71
Nc1[nH]n(-c2ccccc2)c(=O)c1N=Nc1ccc2ncsc2c1,-78
CCC(=O)Oc1ccc(NC(=O)CSCc2ccccc2)cc1,-105.8
O=c1[nH]c(-c2ccccn2)cc2ccccc12,-118
Cc1ccc(NC(=O)Nc2ccon2)cc1,-101.6
COc1ccc(CC(=O)Nc2ccc(-c3cn4ccc(C)cc4n3)cc2)cc1,-110
CCOC(=O)COc1cccc2c(=O)n(CC(=O)NCCc3ccccc3)ccc12,-73
O=C(Nc1ccc(F)cc1)c1sc(Cl)nc1-c1ccccc1,-73
CCOC(=O)C1(Cc2ccccc2C)CCCN(C(=O)c2sccc2C)C1 (stereo unspecified),-70
CCOC(=O)c1c(C)[nH]c(C(=O)COC(=O)C2(C)CC2(Cl)Cl)c1C (stereo unspecified),-171
O=C(Nc1ccccc1C(=O)Nc1nnc(C(F)(F)F)s1)c1ccccc1,n
O=c1[nH]c(SCc2ccc(Cl)cc2)nc2[nH]ncc12,-69.6
N#C/C(=C/c1ccc(N2CCCCC2)cc1)c1cccc(F)c1,-135
CCn1nccc1C(=O)Nc1ccc(C)c(C)c1,-178
Clc1cc(Cl)c2nc(N3CCOCC3)sc2c1,-156.3
Cn1c(CSc2ccccc2)c(C#N)c2ccccc21,-131
COc1ccsc1NC(=O)OCc1ccc(Cl)cc1,-69
Cc1cc(C(=O)NNC(=O)c2ccc(Cl)cc2Cl)c(C)o1,-76
O=C(Nc1nc2ccc(Cl)cc2s1)C1CC1,-150
CCOc1ccc(Nc2cc(C)nc(-n3nc(C)cc3C)n2)cc1,n
COc1ccc(OC)c(Cc2nnc(CCC(=O)NC3CCCCCCC3)o2)c1,-118
O=C(NN=C1CCN(Cc2ccccc2)CC1)c1ccccc1,-88
SMILES,aSyn UTR act
Nc1c(C(=O)Nc2ccc(Cl)cc2)oc2ccccc12,-253
CSc1ccccc1C(=O)Nc1nc2ccccc2c(=O)[nH]1,-122.3
O=C(Nc1ccc(O)cc1)c1cc2ccccc2c(=O)s1,-114
Cc1cc(/C(N)=N/OC(=O)Nc2ccc(Cl)cc2)no1,-92
COc1c(C(=O)Nc2ccc(Br)cn2)ccc2ccccc12,-167
Cc1ccc(-c2cc(-c3ccccc3O)nc(N/N=C/c3cccnc3)n2)cc1,-99.6
Cc1cc(NC(=O)OC2CCCCC2)ccc1[N+](=O)[O-],-189.6
O=C(CCc1ccncc1)NC1CCCc2c1cnn2-c1cc(F)cc(F)c1 (stereo unspecified),n
CS(=O)(=O)Nc1cccc(-c2cnc3ccccc3n2)c1,-153.0
COc1ccc(C(=O)Nc2nnc(Cc3ccc(OC)c(OC)c3)s2)c(OC)c1,-82
CN=C1S/C(=C\c2ccc(O)c(OC)c2)C(=O)N1C,-110
O=C(O)c1ccc(COc2ccc(CO)cc2Cl)cc1,-92.4
CC1Cc2ccccc2N1C(=O)c1ccc(Br)o1 (stereo unspecified),-128.6
Fc1ccc(NC(=S)N/N=C/c2ccc(F)c(F)c2)cc1,-65
O=c1c2c3nc4ccccc4nc3n(/N=C/c3ccccn3)c2ncn1-c1ccccc1,-238
S=C(NCCc1ccccc1)Nc1ccc(Br)cc1,-126.4
O=C(Nc1cccc(Br)c1)c1ccn[nH]1,-102.2
CSc1ncc(CN2CCCC(C(=O)c3ccc(C(C)(C)C)cc3)C2)cn1 (stereo unspecified),-88
COc1ccc(C2CC2C(=O)c2ccccn2)cc1 (stereo unspecified),-73
COc1ccc(OC)c(NC(=O)c2ccc(-c3csc(C)n3)cc2)c1,-84.4
O=C(Nc1ccsn1)c1ccc(Cl)cc1Cl,-162
CCOC(=O)c1ccc(NS(=O)C23CC4CC(CC(C4)C2)C3)cc1 (stereo unspecified),-110
C=CCNC(=O)C1CCN(c2nc(C)cc(-c3ccccc3)n2)CC1,-96.6
CC(/C=N/N1CCN(c2ccccc2)CC1)=C\c1ccco1,-101
Nc1c(-c2ccccc2)cnn1-c1cccc(C(F)(F)F)c1,-205
SMILES,aSyn UTR act
Cc1cc(NC(=O)c2cccnc2)ccc1Br,-147
O=C(NCc1ccccn1)Nc1ccc2c(c1)OCO2,-91.9
O=C(N/N=C\c1ccco1)Nc1cccc(Cl)c1,-131
COc1cc(/C=C/c2nc(-c3ccccc3O)n[nH]2)cc(OC)c1OC,-117.5
COCCn1c(C)cc(C(=O)COC(=O)c2n[nH]c3ccccc23)c1C,n
COc1cc2[nH]c3ccccc3c2cc1C,-65
COC(=O)c1cccc(NC(=O)NC(=O)c2ccccc2Cl)c1,n
Cc1nc2cc3ccccc3cc2c(=O)[nH]1,-112
Cc1nc2cc(NC(=O)C3COc4ccccc4O3)ccc2s1 (stereo unspecified),-140.8
Nc1ccc(C(=O)n2c3ccccc3c3ccccc32)cc1,n
COc1cccc(/C=C/C(=O)c2ccc3c(c2)OCCO3)c1OC,-307
c1cc(-c2cccs2)nc(-c2cccs2)c1,-104
C=CCSc1nncn1/N=C/c1ccc(OC)cc1,-98.6
CCOC(=O)C1(Cc2ccccc2Cl)CCN(C(=O)CN2CCOC2=O)CC1,-144.6
C/C(NC(=O)c1cccc(F)c1)=C1/C(=O)C[C@@H]2[C@H]1C2(C)C,-183
CCCCCN1C(=O)/C(=C/c2c(N3CCc4ccccc4C3)nc3ccccn3c2=O)SC1=S,-93.8
O=C(Nc1cccc(-c2csc(Nc3ccccc3)n2)c1)c1cc([N+](=O)[O-])cc(C(F)(F)F)c1,-87
